# Laboratory results as given in the supplement of paper PMC9694430.
# Counter-ions that a name gives are not always drawn.
# Legend:
# Experiment in all cases: thermal shift delta Tm vs DMSO control; higher = stronger stabilization (binding)
# Details in all cases: 12.5 µM; protein concentration 2 µM
# LOC_OS01G57100-cb003 = test system: LOC_OS01G57100-cb003
# Procedure, shortened: (§1)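 Compounds dissolved in DMSO were added to purified rice kinase domain constructs, which had been expressed in E. coli, for differential scanning fluorimetry. Each well held 19.5 μl of 2 μM kinase in 100 mM potassium phosphate pH 7.5, 150 mM NaCl, 10% glycerol and 5 × SYPRO Orange. Fluorescence was followed from 25°C to 95°C at a rate of 0.05°C/s. Shifts in Boltzmann-fitted melting temperature are triplicate means relative to DMSO-only protein.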
# LOC_OS01G60330-cb001 = test system: LOC_OS01G60330-cb001
# Procedure, shortened: as §1
# LOC_OS01G60700-cb002 = test system: LOC_OS01G60700-cb002
# Procedure, shortened: as §1
# LOC_OS01G63280-cb003 = test system: LOC_OS01G63280-cb003
# Procedure, shortened: as §1
# LOC_OS01G67340-cb003 = test system: LOC_OS01G67340-cb003
# Procedure, shortened: as §1
# LOC_OS01G70970-cb002 = test system: LOC_OS01G70970-cb002
# Procedure, shortened: as §1
# LOC_OS02G07810-cb001 = test system: LOC_OS02G07810-cb001
# Procedure, shortened: as §1
# LOC_OS02G08530-cb003 = test system: LOC_OS02G08530-cb003
# Procedure, shortened: as §1
# LOC_OS02G14120-cb001 = test system: LOC_OS02G14120-cb001
# Procedure, shortened: as §1
# LOC_OS02G17970-cb001 = test system: LOC_OS02G17970-cb001
# Procedure, shortened: as §1
SMILES,thermal shift delta Tm (LOC_OS01G57100-cb003) [°C],thermal shift delta Tm (LOC_OS01G60330-cb001) [°C],thermal shift delta Tm (LOC_OS01G60700-cb002) [°C],thermal shift delta Tm (LOC_OS01G63280-cb003) [°C],thermal shift delta Tm (LOC_OS01G67340-cb003) [°C],thermal shift delta Tm (LOC_OS01G70970-cb002) [°C],thermal shift delta Tm (LOC_OS02G07810-cb001) [°C],thermal shift delta Tm (LOC_OS02G08530-cb003) [°C],thermal shift delta Tm (LOC_OS02G14120-cb001) [°C],thermal shift delta Tm (LOC_OS02G17970-cb001) [°C]
COc1cc(N2CCC(N3CCN(C)CC3)CC2)ccc1Nc1ncnc(Nc2ccccc2S(=O)(=O)C(C)C)n1,1.39,0.48,0.92,0.72,0.5,0.84,0.26,1.76,3.1,0.11
CN1CCN(c2ccc3nc(-c4c(N)c5c(F)cccc5[nH]c4=O)[nH]c3c2)CC1 [Dovitinib (TKI258) Lactate],1.26,14.2,1.84,1.58,7.49,8.33,0.88,4.27,6.8,2
CO[C@H]1CC[C@H](N2C(=O)CNc3ncc(-c4ccc(C(C)(C)O)nc4)nc32)CC1,-0.57,0.72,0.21,-0.43,0.09,-0.05,-0.1,0.65,-1.04,-0.48
CCn1c(=O)c(-c2ccc(Cl)cc2Cl)cc2cnc(Nc3ccc(N4CCNCC4)c(F)c3)nc21,2.04,0.13,1.12,5.95,6.72,2.45,0.21,0.94,7.16,1.08
CC(C)(C)c1cc(NC(=O)Nc2ccc(-c3cn4c(n3)sc3cc(OCCN5CCOCC5)ccc34)cc2)no1 [Quizartinib (AC220)],0.35,0.35,1.08,0.09,0.36,0.3,0.96,1.36,0.28,1.06
COc1cc2c3cc1Oc1c(OC)c(OC)cc4c1[C@@H](Cc1ccc(O)c(c1)Oc1ccc(cc1)C[C@@H]3N(C)CC2)N(C)CC4 [Berbamine (dihydrochloride)],1.3,-0.73,1.22,-0.06,0.28,0.03,-0.23,1.1,0.03,-0.21
COC1(c2sc3c(N4CCOCC4)nc(-c4cnc(N)nc4)nc3c2C)COC1,0.25,2.64,0.38,-0.37,0.5,0.89,0.33,2.22,0.63,0.32
O=C(NCc1ccccc1)c1csc(Nc2ccncn2)n1 [Thiazovivin],1.74,1.17,0.63,0.81,0.47,0.09,1.58,0.69,0.71,1.26
O=C1c2c(O)cc(O)cc2OC(c2ccc(O)c(O)c2)C1O (stereo not given) [Taxifolin (Dihydroquercetin)],1.27,0.28,0.38,0.25,0.07,0.29,0.09,0.73,0.32,0.67
"C=CC(=O)Nc1cccc(Nc2nc(Nc3ccc(N4CCN(C(C)=O)CC4)cc3OC)ncc2C(F)(F)F)c1 [Rociletinib (CO-1686, AVL-301)]",3.39,1.53,1.63,-0.27,0.52,1.38,1,5.28,1.71,0.49
Cc1n[nH]c2ncc(C(=O)N3CCC[C@H]3c3ccc(Cl)cc3)cc12,0.92,0.11,0.24,0.09,0.25,0.34,-0.7,1.34,1.35,0.38
c1cncc(CN2CCC(n3ncc4c(N5CCOCC5)nc(-c5ccc6[nH]ccc6c5)nc43)CC2)c1,2.55,0.61,0.71,0.09,-0.04,0.4,0.62,0.57,0.15,0.27
Cc1ccc(F)c(NC(=O)Nc2ccc(-c3cccc4[nH]nc(N)c34)cc2)c1 [Linifanib (ABT-869)],-0.27,4,2.06,4.52,2.81,1.72,1.34,3.05,4.49,0.94
CO[C@H]1C[C@@H]2CC[C@@H](C)[C@@](O)(O2)C(=O)C(=O)N2CCCC[C@H]2C(=O)O[C@H]([C@H](C)C[C@@H]2CC[C@@H](O)[C@H](OC)C2)CC(=O)[C@H](C)/C=C(\C)[C@@H](O)[C@@H](OC)C(=O)[C@H](C)C[C@H](C)/C=C/C=C/C=C/1C [Rapamycin (Sirolimus)],1.56,1.82,1.04,0.14,-0.59,0.17,0.45,0.43,1,0.46
COc1cc2ncnc(Nc3cccc(Cl)c3F)c2cc1OC(=O)N1CCN(C)C[C@H]1C,1.43,1.34,0.77,0.24,0.62,0.55,0.42,0.94,0.64,0.79
CNC(=O)c1cc(COc2nnc(Nc3ccc(Cl)cc3)c3ccoc23)ccn1 [Telatinib],1.9,0.6,0.35,0.76,0.82,0.19,0.85,0.69,-0.19,1.35
CNC(=O)c1ccccc1Nc1nc(Nc2ccc(N3CCOCC3)cc2OC)ncc1Cl,2.81,0.04,1.25,0.09,0.32,2.69,0.19,4.3,5.33,1.35
